The supplement of paper PMC10849652
The full data set covers some 8,800 targets. This sample favours those with a hit. About 0.5% of all pairs of compound and target were hits.

How the values were obtained:
Assay in all cases: log2 fold change, soluble protein after heating vs DMSO (PISA); higher = thermal stabilisation; K562 lysate, 10 uM; active = over 0.2 and 3.5 SD of the protein, either way, in both replicates (recomputed)
erlotinib = compound: C#Cc1cccc(Nc2ncnc3cc(OCCOC)c(OCCOC)cc23)c1 [erlotinib]
Summary of the method: (§1)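 A 30 min treatment with 10 μM compound was applied to crude K562 extract at 1 mg/mL protein in PBS pH 7.4 with 1 mM MgCl2. Heating for 3 min spanned 48°C-58°C, after which aliquots were pooled, adjusted to 0.5% NP-40 at 4°C and spun at 21,000xg for 90 min. TMTpro 16plex LC-MS/MS of the supernatant, with channel sums equalised, gave values recorded as log-two fold change in thermal stability against solvent controls, from duplicates.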

[1] = compound: C/C(=N\NC(=O)C1=CC(=CC=C1)S(=O)(=O)N2CCOCC2)/C3=C(C=CC(=C3)Cl)O
Summary of the method: as §1

[2] = compound: C1=CC(=CC=C1C2=NC3=C(N2)C=C(C=C3)C(=O)N)OC4=CC=C(C=C4)Cl
Summary of the method: as §1

[3] = compound: C1=CC2=C(C=CC(=C2)/C=C\3/C(=O)NC(=NCC4=CC=CS4)S3)N=C1
Summary of the method: as §1

[4] = compound: C1=CC2=NC=CN=C2C=C1/C=C/3\C(=O)NC(=O)S3
Summary of the method: as §1

[5] = compound: C1=CC=C(C=C1)C2=NC(=C(N2)C3=CC=NC=C3)C4=CC(=C(C=C4)Cl)O
Summary of the method: as §1

[6] = compound: C1=CC=C2C(=C1)C3=NNC4=CC=CC(=C43)C2=O
Summary of the method: as §1

[7] = compound: C1CCN(C1)C(=O)NC2=CC=CC(=C2)NC3=NC=C(C(=N3)NCCC4=CN=CN4)Br
Summary of the method: as §1

[8] = compound: C1CN(CCC1(CC2=CC=C(C=C2)Cl)N)C3=NC=NC4=C3C=CN4
Summary of the method: as §1

IRAK-1-4 Inhibitor I = compound: C1COCCN1CCN2C3=CC=CC=C3N=C2NC(=O)C4=CC(=CC=C4)[N+](=O)[O-] [IRAK-1-4 Inhibitor I]
Summary of the method: as §1

Measured: log2 fold change

NUDT4 (UniProt Q9NZJ9)
inactive: erlotinib -0.043 | [1] 0.233 | [2] -0.022 | [3] 0.07 | [4] -0.055 | [5] -0.009 | [6] 0.039 | [7] 0.059 | [8] 0.026 | IRAK-1-4 Inhibitor I -0.026

NCOR1 (UniProt O75376)
inactive: erlotinib 0.011 | [1] -0.05 | [2] 0.081 | [3] 0.004 | [4] -0.014 | [5] -0.041 | [6] -0.001 | [7] 0.009 | [8] 0.019 | IRAK-1-4 Inhibitor I 0.022

MT-CYB (UniProt P00156)
Chain of UniProt P00156 (P00156 whole entry, looked up): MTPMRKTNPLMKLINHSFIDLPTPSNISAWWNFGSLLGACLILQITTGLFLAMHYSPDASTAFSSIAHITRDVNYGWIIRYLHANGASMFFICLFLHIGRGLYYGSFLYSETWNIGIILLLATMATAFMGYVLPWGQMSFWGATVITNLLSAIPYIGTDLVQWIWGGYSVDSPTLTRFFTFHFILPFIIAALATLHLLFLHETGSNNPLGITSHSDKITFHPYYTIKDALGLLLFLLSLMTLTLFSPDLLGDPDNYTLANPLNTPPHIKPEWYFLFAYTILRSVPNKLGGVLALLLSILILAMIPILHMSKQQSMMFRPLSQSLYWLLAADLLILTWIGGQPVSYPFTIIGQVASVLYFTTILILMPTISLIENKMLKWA
inactive: erlotinib 0.076 | [1] 0.141 | [2] 0.027 | [3] 0.024 | [4] 0.015 | [5] -0.229 | [6] 0.126 | [7] -0.105 | [8] 0.025 | IRAK-1-4 Inhibitor I 0.028

PARP14 (UniProt Q460N5)
inactive: erlotinib 0.06 | [1] -0.037 | [2] 0.012 | [3] -0.032 | [4] 0.081 | [5] 0.005 | [6] -0.166 | [7] -0.025 | [8] 0.062 | IRAK-1-4 Inhibitor I -0.095

NCAPG (UniProt Q9BPX3)
inactive: erlotinib -0.008 | [1] -0.018 | [2] -0.004 | [3] -0.01 | [4] -0.007 | [5] 0.006 | [6] -0.026 | [7] 0.002 | [8] 0.013 | IRAK-1-4 Inhibitor I -0.011

NUCB2 (UniProt P80303)
Chain of UniProt P80303 (P80303 whole entry, looked up): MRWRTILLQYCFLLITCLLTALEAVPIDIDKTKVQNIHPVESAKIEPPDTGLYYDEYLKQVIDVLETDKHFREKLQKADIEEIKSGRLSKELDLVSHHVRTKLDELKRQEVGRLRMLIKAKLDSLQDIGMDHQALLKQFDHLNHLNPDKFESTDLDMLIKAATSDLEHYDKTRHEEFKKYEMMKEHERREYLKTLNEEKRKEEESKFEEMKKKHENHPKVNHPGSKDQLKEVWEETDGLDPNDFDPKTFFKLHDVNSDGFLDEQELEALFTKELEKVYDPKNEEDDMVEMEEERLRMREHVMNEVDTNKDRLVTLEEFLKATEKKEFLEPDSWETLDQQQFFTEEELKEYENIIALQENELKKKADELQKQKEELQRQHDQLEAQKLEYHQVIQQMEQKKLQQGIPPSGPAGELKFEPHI
inactive: erlotinib -0.003 | [1] 0.018 | [2] 0.014 | [3] -0.018 | [4] 0.011 | [5] -0.015 | [6] -0.017 | [7] 0.003 | [8] 0.003 | IRAK-1-4 Inhibitor I 0.007

OGT (UniProt O15294)
Chain of UniProt O15294 (O15294 whole entry, looked up): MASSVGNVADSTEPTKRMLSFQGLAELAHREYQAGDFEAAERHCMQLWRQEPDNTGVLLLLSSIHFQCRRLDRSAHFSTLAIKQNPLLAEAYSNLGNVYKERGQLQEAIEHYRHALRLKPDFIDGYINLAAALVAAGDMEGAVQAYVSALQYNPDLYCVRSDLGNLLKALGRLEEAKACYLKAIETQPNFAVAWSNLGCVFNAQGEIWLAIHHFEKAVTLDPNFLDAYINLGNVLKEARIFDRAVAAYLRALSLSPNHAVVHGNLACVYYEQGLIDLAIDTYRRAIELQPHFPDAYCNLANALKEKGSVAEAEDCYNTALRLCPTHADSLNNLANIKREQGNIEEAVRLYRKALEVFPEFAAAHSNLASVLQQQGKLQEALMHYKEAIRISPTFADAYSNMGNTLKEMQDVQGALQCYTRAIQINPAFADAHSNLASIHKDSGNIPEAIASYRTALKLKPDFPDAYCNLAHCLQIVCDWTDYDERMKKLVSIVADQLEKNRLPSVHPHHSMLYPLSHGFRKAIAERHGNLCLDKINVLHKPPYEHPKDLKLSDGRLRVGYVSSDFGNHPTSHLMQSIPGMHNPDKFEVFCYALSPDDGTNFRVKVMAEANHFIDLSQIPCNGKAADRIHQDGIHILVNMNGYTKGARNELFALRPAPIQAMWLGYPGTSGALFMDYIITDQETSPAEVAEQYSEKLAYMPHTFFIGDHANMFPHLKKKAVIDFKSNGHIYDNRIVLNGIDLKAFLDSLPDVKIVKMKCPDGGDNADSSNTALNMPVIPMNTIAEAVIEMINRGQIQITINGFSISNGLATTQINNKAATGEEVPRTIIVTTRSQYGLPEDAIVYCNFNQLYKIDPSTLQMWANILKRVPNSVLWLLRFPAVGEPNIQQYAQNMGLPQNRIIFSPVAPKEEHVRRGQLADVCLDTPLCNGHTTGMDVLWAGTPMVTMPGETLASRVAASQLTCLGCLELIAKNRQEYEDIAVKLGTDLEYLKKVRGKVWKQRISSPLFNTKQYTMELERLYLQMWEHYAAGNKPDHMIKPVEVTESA
inactive: erlotinib 0.021 | [1] 0.053 | [2] 0.01 | [3] -0.008 | [4] 0.008 | [5] 0.024 | [6] -0.021 | [7] -0.006 | [8] 0.02 | IRAK-1-4 Inhibitor I -0.017

NAP1L5 (UniProt Q96NT1)
Chain of UniProt Q96NT1 (Q96NT1 whole entry, looked up): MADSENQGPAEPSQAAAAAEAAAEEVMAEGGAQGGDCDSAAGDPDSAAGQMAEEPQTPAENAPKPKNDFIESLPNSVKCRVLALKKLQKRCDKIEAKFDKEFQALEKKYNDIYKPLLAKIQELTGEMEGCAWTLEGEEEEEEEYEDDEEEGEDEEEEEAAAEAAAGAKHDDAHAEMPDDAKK
inactive: erlotinib -0.003 | [1] -0.023 | [2] 0.017 | [3] -0.014 | [4] -0.014 | [5] 0.084 | [6] -0.116 | [7] -0.057 | [8] 0 | IRAK-1-4 Inhibitor I -0.059

NEBL isoform 2 (UniProt O76041)
Chain of UniProt O76041 (O76041 whole entry, looked up): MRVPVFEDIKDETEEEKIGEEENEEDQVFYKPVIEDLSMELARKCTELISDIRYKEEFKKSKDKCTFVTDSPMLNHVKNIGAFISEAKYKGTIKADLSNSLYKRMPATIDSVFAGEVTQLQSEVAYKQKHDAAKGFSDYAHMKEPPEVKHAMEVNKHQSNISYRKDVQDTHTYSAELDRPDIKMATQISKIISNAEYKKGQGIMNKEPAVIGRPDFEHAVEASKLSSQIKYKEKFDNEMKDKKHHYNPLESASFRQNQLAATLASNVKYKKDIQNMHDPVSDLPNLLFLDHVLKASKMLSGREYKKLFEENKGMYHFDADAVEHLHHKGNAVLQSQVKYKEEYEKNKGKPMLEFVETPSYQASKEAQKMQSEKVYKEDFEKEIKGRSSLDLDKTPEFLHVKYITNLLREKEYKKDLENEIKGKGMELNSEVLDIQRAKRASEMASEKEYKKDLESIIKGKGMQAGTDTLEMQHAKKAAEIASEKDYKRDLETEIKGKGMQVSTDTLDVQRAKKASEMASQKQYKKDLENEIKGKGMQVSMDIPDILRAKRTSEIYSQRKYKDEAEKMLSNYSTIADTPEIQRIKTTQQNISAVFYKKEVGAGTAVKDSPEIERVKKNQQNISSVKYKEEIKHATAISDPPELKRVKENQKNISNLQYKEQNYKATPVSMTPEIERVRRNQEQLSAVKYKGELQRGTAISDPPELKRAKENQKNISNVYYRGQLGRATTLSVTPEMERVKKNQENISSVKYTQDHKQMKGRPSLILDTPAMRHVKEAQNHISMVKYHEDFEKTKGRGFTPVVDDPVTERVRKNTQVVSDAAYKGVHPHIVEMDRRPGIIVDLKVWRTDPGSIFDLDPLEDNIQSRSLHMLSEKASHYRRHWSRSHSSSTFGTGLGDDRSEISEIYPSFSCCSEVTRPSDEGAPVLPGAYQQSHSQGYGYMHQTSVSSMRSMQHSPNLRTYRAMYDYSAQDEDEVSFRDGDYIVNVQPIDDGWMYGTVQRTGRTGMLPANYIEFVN
inactive: erlotinib 0 | [1] 0.081 | [2] 0.045 | [3] 0.012 | [4] 0.016 | [5] 0.015 | [6] 0.003 | [7] -0.007 | [8] -0.006 | IRAK-1-4 Inhibitor I -0.005

OTUD7B (UniProt Q6GQQ9)
inactive: erlotinib 0.028 | [1] -0.06 | [2] 0.075 | [3] -0.026 | [4] -0.017 | [5] -0.006 | [6] -0.076 | [7] -0.002 | [8] 0.032 | IRAK-1-4 Inhibitor I -0.039

OSBP2 (UniProt Q969R2)
Chain of UniProt Q969R2 (Q969R2 whole entry, looked up): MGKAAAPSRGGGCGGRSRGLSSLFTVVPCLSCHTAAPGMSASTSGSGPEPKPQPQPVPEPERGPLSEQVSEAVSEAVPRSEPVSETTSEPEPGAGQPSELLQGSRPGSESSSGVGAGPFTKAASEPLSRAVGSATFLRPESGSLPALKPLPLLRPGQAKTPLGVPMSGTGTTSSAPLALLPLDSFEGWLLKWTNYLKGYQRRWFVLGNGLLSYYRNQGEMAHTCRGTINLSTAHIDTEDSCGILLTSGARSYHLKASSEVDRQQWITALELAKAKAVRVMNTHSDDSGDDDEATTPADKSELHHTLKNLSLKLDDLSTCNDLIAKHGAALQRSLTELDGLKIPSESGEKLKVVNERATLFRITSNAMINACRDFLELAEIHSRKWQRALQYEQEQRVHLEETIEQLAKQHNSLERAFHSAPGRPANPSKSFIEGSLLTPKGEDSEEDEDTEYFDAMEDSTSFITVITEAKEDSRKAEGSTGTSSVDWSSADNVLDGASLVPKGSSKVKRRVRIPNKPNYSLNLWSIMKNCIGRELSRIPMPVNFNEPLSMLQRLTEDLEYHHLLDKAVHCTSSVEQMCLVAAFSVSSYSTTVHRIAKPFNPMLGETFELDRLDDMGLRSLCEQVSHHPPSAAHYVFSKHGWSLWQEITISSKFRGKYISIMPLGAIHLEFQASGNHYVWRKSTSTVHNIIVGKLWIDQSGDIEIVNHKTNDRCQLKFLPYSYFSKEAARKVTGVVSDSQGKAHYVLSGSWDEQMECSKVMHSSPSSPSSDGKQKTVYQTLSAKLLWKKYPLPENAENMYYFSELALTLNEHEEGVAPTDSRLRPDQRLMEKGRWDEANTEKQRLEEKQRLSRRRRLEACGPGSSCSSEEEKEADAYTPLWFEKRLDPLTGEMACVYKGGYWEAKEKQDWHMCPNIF
inactive: erlotinib -0.019 | [1] -0.254 | [2] 0.08 | [3] 0.032 | [4] -0.039 | [5] -0.077 | [6] -0.075 | [7] 0.037 | [8] -0.01 | IRAK-1-4 Inhibitor I -0.061

PBK (UniProt Q96KB5)
inactive: erlotinib 0.012 | [1] 0.026 | [2] -0.044 | [3] 0.014 | [4] -0.014 | [5] 0.008 | [6] -0.001 | [7] -0.007 | [8] -0.011 | IRAK-1-4 Inhibitor I -0.007

NOB1 (UniProt Q9ULX3)
inactive: erlotinib 0.011 | [1] -0.028 | [2] 0.012 | [3] -0.016 | [4] -0.02 | [5] 0.023 | [6] -0.016 | [7] -0.016 | [8] -0.027 | IRAK-1-4 Inhibitor I 0.011

NMT1 (UniProt P30419)
Chain of UniProt P30419 (P30419 whole entry, looked up): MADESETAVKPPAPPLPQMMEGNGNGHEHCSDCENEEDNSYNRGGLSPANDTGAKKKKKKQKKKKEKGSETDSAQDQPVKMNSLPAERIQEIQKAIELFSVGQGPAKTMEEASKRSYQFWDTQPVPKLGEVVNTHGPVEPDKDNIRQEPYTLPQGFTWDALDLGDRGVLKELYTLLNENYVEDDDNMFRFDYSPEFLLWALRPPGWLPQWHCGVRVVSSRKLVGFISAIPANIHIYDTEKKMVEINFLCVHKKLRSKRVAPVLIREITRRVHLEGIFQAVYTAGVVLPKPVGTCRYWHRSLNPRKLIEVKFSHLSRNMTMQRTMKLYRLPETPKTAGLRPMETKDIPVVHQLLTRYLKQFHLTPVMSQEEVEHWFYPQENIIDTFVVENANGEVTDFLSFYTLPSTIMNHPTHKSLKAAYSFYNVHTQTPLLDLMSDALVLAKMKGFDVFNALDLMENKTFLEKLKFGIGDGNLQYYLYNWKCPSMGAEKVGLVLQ
inactive: erlotinib -0.027 | [1] -0.147 | [2] 0.15 | [3] 0.019 | [4] -0.021 | [5] -0.024 | [6] 0.062 | [7] -0.012 | [8] -0.165 | IRAK-1-4 Inhibitor I -0.027

ORC2 (UniProt Q13416)
Chain of UniProt Q13416 (Q13416 whole entry, looked up): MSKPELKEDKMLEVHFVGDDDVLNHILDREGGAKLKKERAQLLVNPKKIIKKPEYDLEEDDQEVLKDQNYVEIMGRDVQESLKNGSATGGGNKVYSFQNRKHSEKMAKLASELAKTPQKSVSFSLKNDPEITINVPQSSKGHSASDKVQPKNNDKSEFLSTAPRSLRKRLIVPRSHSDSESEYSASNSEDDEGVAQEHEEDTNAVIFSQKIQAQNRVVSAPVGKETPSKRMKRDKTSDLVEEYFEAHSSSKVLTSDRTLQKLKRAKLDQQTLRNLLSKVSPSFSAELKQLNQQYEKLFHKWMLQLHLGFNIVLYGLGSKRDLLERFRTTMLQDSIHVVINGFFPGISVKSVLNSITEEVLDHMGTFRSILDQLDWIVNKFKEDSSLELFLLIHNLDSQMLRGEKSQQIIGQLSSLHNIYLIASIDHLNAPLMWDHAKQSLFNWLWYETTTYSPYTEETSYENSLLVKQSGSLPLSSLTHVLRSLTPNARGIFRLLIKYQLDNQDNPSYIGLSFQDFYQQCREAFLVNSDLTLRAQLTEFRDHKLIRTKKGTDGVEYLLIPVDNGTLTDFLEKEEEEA
inactive: erlotinib -0.004 | [1] -0.006 | [2] -0.006 | [3] 0.009 | [4] 0.015 | [5] 0.006 | [6] -0.022 | [7] 0 | [8] -0.024 | IRAK-1-4 Inhibitor I -0.034
